# In the library only some 18% were active in any assay of this set; here they are far more common.
# CtBP-E1A inh: inhibitors of CtBP/E1A interaction; AlphaScreen GST-E1A/His-CtBP binding, 1536-well; stronger effect = lower value; 340,000 tested, 0.49% active; activity change, % (test concentration not listed); in the data active = activity change below about -65%; inconclusive = mostly about -30% to -63%
#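 Protein mix (5X: 125 nM each GST-E1A, His-CtBP) was incubated with pinned compound 2 h at 37 deg C in dark, in 50 mM Tris pH 8.0 buffer with 300 mM NaCl. Glutathione donor and nickel acceptor beads followed; AlphaScreen signal read after 1 h.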
# Six1-Eya2 inh: inhibitors of human Six1/Eya2 interaction | Q15475+O00167 | AlphaScreen GST-Six1/His-Eya2 binding, biochemical; stronger effect = lower value | activity change, % (test concentration not listed) | 360,000 tested, 0.56% active | AID 651725; in the data active = activity change below about -65%; inconclusive = mostly about -30% to -63%
#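 Homogeneous AlphaScreen proximity assay pairing GST-Six1 with His-tagged Eya2 (added as 5X mix: 250 nM and 500 nM) in 50 mM Tris pH 8.0, 300 mM NaCl, 1 mM TCEP. Glutathione donor and nickel acceptor beads; 1 h, 37 °C, dark.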
# TDP1 cell noCPT: qHTS for Inhibitors of human tyrosyl-DNA phosphodiesterase 1 (TDP1): qHTS in cells in absence of CPT; Potency, µM (doses to about 46.2 µM), inactives show at the highest dose activity change, negative = growth inhibition, actives largely listed as inhibitors; AID 686978, 2013; DT40 Tdp1-/- hTDP1 cells, no CPT, ATP luminescence, 48 h; 420,000 tested, 15% active; note: potency is the fitted concentration of half-maximal effect; nearly all actives have a fitted effect of over 55% in size
#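 Stably hTDP1-transfected Tdp1-null chicken DT40 cells were treated with library compounds minus camptothecin and grown for at least 48 hr at 37 °C, after which cellular ATP was quantified by luminescence.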
# DT40 TDP1 CPT: DT40-hTDP1 cell growth loss with CPT; 420,000 tested, 12% active; Potency, µM (titrated, usually from 46.2 µM), for the others: top-dose activity change, negative = growth inhibition, usual class: inhibitors; AID 686979; chicken DT40 Tdp1-/-;hTDP1 cells + 20 nM CPT, ATP luminescence, 48 h; note: potency is the fitted concentration of half-maximal effect; nearly all actives have a fitted effect of over 55% in size
#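 Chicken DT40 Tdp1-/- cells complemented with human TDP1, 400 cells/well, exposed to compounds plus 20 nM camptothecin for at least 48 h at 37 C; viability read as ATP content by CellTiter-Glo luminescence.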
# IL-1B inflam inh: inflammasome signaling inhibition, IL-1 beta readout | THP-1 LPS/ATP IL-1B secretion, AlphaLISA, 16 h; stronger effect = lower value | activity change, % at 57.5 µM | 360,000 tested, 4.7% active; in the data active = activity change below about -50%; inconclusive = mostly about -30% to -49%
#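 THP-1 cells pretreated 1 hr with compounds (up to 57.5 uM final), then stimulated with LPS (250 ng/mL final) plus ATP (1.25 mM final); secreted IL-1B measured by AlphaLISA after 16 hr, decreased signal indicating inhibition.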
# TDP1 inh: blocks human tyrosyl-DNA phosphodiesterase 1. recombinant TDP1, AlphaScreen DNA substrate cleavage. 350,000 tested, 0.28% active. Q9NUW8. Potency, µM (titrated, usually from 130 µM), inactives show top-dose activity change, negative = inhibition, actives largely listed as inhibitors; note: potency is the fitted concentration of half-maximal effect; nearly all actives have a fitted effect of over 40% in size
# Target sequence (Q9NUW8 whole entry, looked up): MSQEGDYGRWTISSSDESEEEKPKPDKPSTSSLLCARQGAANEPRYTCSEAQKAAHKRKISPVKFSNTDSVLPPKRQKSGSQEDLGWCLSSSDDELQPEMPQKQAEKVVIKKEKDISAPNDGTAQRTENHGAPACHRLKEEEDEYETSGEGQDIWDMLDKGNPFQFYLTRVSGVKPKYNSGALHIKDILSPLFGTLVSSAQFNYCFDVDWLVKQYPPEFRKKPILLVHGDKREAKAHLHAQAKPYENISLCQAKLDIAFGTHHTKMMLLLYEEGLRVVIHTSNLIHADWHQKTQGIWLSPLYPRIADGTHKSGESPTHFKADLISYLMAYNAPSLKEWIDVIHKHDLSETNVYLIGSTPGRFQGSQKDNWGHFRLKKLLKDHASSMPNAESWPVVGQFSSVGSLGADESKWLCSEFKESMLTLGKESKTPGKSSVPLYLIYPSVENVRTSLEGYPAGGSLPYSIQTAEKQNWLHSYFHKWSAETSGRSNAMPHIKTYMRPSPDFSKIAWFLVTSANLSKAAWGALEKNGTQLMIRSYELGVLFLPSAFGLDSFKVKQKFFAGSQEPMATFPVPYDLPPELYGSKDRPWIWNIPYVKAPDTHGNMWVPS
#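 Tdp1 1 nM final; 15 min RT w/ cpd; substrate 15 nM, 5 min; beads 10 ug/ml, 10 min; AlphaScreen read. Neg ctrl: no enzyme.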
# Active calls of the source: *; ? = inconclusive; nt = no result given; [ ] = remark or other dose. Unless noted, calls come from the whole dose curve; as a rule, active = well fitted curve in the direction sought with a large enough effect; inconclusive = small, poorly fitted or top-dose-only effect, or another doubt; inactive = no such curve, though single readings can be large; an effect the other way counts as inactive or inconclusive. % is set by controls: 0 for no effect and ±100 for the full control effect.
SMILES,CtBP-E1A inh,Six1-Eya2 inh,TDP1 cell noCPT,DT40 TDP1 CPT,IL-1B inflam inh,TDP1 inh
Cn1cnnc1SCC(=O)Nc1ccccc1,5,4,1%,13%,2,-5%
CCOCCCNC(=S)N1CCC(NC(=O)c2ccco2)CC1,-5,0,12%,-10%,-5,6%
COc1ccc(/C=C/C(=O)Nc2ccc(Cl)c(Cl)c2)cc1OC,nt,nt,21µM*,?,nt,3%[2.28 µM]
CC(Oc1ccc(Cl)cc1Cl)C(=O)NCCCn1ccnc1 (centres undefined),0,-1,-28%,?,-19,3%
Cc1ccc(N(C)C(=O)n2cnc3ccccc32)cc1,4,11,-19%,5%,2,3%
O=C(c1cc(=O)c2ccccc2o1)N1CCCc2ccccc21,-1,-2,5%,2%,22,-1%
CSc1ccc(CN2CCCC(CNC(=O)c3ccc(F)cc3)C2)cc1 (centres undefined),5,7,10%,8%,-15,-3%
Cc1ccc(/C=N/N2CCN(C3c4ccccc4-c4ccccc43)CC2)s1,4,4,?,-14%,17,-1%
COc1ccc(N2CCN(C(=O)NC(=O)c3ccccc3)CC2)cc1,0,-5,0%,-15%,1,4%
OC(c1ccc(F)c(F)c1)c1ncc(-c2cccc(C(F)(F)F)c2)[nH]1 (centres undefined),-10,-12,16µM*,?,-12,nt
CC(C)(C)c1cc(CN(CCO)CCO)cc(C(C)(C)C)c1O,7,-1,?,?,-5,4%
COc1ccc(NC(=O)CN(C)C(=O)c2cc(-c3ccco3)nc3ccccc23)cc1,2,-28,?,?,-1,4µM*
CCN(CC)S(=O)(=O)c1ccc(NC(=O)[C@@H](NC(=O)c2cc(OC)cc(OC)c2)C(C)C)cc1,nt,2,?,?,-27,5%
CCCOc1ccc(-c2nc(N3CCN(CC)CC3)c3ccccc3n2)cc1,nt,-13,29µM*,?,-57*,nt
COc1cc(OC)c(NC(=O)N2CCc3c(sc4c3CCCC4)C2c2ccccc2)cc1Cl (centres undefined),nt,nt,21µM*,?,nt,1%
O=C(CCN1C(=O)/C(=C\c2ccccc2F)SC1=S)Nc1ccc(C(=O)O)c(O)c1,nt,nt,nt,nt,nt,7%
CCCOc1ccc(-c2c(C(=O)N/N=C/C3CCCCC3)nnn2-c2nonc2N)cc1,nt,3,12µM*,26µM*,8,0%
CCCOc1ccc(C(=O)Nc2ccc(N3CCOCC3)cc2N2CCOCC2)cc1OCC,-25,-5,21µM*,?,-9,nt
COC(=O)[C@]1(Cc2ccccc2)N[C@H](CN(C)S(=O)(=O)c2ccc(C(C)(C)C)cc2)[C@@H]2C(=O)N(C)C(=O)[C@@H]21,1,0,?,18µM*,-25,2%
N#CC1=C2SCN(C3CCCCC3)CN2C(=O)CC1c1ccc(F)cc1 (centres undefined),nt,nt,16µM*,?,nt,5%
COC(=O)c1ccc(CSc2ccccc2NC(=S)Nc2cccc(C(F)(F)F)c2)o1,5,0,?,?,18,nt
O=C(Nc1ccc(OCC(=O)N2CCOCC2)cc1)c1ccccc1F,0,1,-3%,2%,19,0%
CC1CCc2c(sc3nc(CN4CCN(S(=O)(=O)c5ccccc5[N+](=O)[O-])CC4)[nH]c(=O)c23)C1 (centres undefined),6,2,?,?,?,5%
Cc1sc(NC(=O)CN2CCOCC2)nc1-c1ccc2c(c1)CCN2S(=O)(=O)c1ccccc1,-14,-16,9.2µM*,21µM*,-2,7%
CC(C)CC1NC(=O)N(CC(=O)Nc2cc([N+](=O)[O-])ccc2F)C1=O (centres undefined),-4,3,6%,1%,?,1%

# Assay outcomes as filed in PubChem BioAssay.
